ChEMBL document CHEMBL3988442, “University of Dundee, Small-Polar-MMV Screening Library” (2021)
Out of some 48,000 compounds screened, about 13,000 (27%) showed an effect of 50% or more. The list shows a part of the results.

Each compound was assayed on Wolbachia pipientis (assay: Anti-Wolbachia Cell-Based Screen). Settings: 5 µM.
Format: functional
Design: scale not given: in the data most compounds retested in dose-response had high values

Point of comparison: Cc1nc(CN2CCCC(NCc3ccsc3)C2)no1 (configuration not stated), “Percent Effect” value 1.864%. Against it:
- O=S(=O)(C/C=C/c1ccccc1)Cc1nc(C2CC2)no1 — higher, 14.62%
- CCn1ccnc1CN1CCN(CCOc2cccc(C#N)c2)CC1 — lower, -6.749%
- CC(C)c1cnc(CNc2c(F)cccc2-n2cccn2)o1 — higher, 11.31%
- CCNC(=O)NC1CN(Cc2ccccc2N(C)C)C[C@@H]1OC (some centres not stated) — lower, 0.7877%
- CC(NC(=O)N1CCc2sccc2C1)c1nncn1C (configuration not stated) — higher, 8.221%
- CN(C)C(=O)N1C[C@@H]2CCCO[C@@H]2[C@H](N(C)Cc2ccco2)C1.O=C(O)C(F)(F)F — lower, -2.152%
- Cc1nccn1-c1cc(CNC(=O)CCNC(=O)C2CCCC2)ccn1 — higher, 5.543%
- Cc1nc(CN2CCCC(NCC(=O)Nc3cccnc3)C2)no1 (configuration not stated) — lower, -1.962%
- CCOc1cccc(CNC2CCCN(Cc3noc(C)n3)C2)c1 (configuration not stated) — higher, 100.5%
- Cn1cc(CNC2CCCN(Cc3noc(C4CC4)n3)C2)cn1 (configuration not stated) — lower, -8.767%
- Cc1nc(CN2CCCC(NCc3cnn(C)c3)C2)no1 (configuration not stated) — higher, 104.5%
- Cc1nc(CN2CCCC(NCCc3ccccc3Cl)C2)no1 (configuration not stated) — lower, -3.863%
- Cc1nc(CN2CCCC(Nc3ncnc4ccccc34)C2)no1 (configuration not stated) — lower, -16.22%
- Cc1nc(CN2CCCC(NCCOc3ccccc3)C2)no1 (configuration not stated) — lower, -9.342%
- Cc1nc(CN2CCCC(NCc3cccc4ccccc34)C2)no1 (configuration not stated) — higher, 107.2%
- CCc1nc(CN2CCCC(NCc3cnn(C(C)(C)C)c3)C2)no1 (configuration not stated) — lower, -2.673%
- Cc1nc(CN2CCCC(N(C)c3cnc4ccccc4n3)C2)no1 (configuration not stated) — lower, -0.8744%
- Cc1nc(CN(C)C2CCN(Cc3nc4ccccc4s3)C2)no1 (configuration not stated) — higher, 10.14%
- Cc1nc(CN2CCCC(NCc3nc4ccccc4s3)C2)no1 (configuration not stated) — higher, 116.1%
- Cc1cccc(CNC(Cn2cncn2)c2ccccc2)c1C (configuration not stated) — lower, -43.08%
- CN(C)c1cc2c(nn1)CCN(C(=O)Cc1noc3ccccc13)C2 — higher, 12.15%
- CN(Cc1csc(-c2ccccc2)n1)C(=O)CCn1ccccc1=O — lower, -32.35%
- Cc1nc(CN2CCCC(NCc3ccc(Cl)s3)C2)no1 (configuration not stated) — higher, 105.2%
- Cc1nc(CN2CCCC(NCCOCC(F)(F)F)C2)no1 (configuration not stated) — lower, -2.958%
- Cc1nc(CN2CCCC(N(C)Cc3cscn3)C2)no1 (configuration not stated) — higher, 2.968%
- COc1ccc(CNC2CCCN(Cc3noc(C)n3)C2)cc1F (configuration not stated) — lower, -5.655%
- Cc1nc(CN2CCCC(NCc3sccc3C)C2)no1 (configuration not stated) — higher, 84.94%
- Cc1nc(CN2CCCC(NCc3c(C)nc4sccn34)C2)no1 (configuration not stated) — lower, -4.535%
- Cc1nc(CN2CCCC(NCc3ccc4ccccc4c3)C2)no1 (configuration not stated) — higher, 117%
- Cc1nc(CN2CCCC(NCc3csc(C(C)(C)C)n3)C2)no1 (configuration not stated) — higher, 82.03%
- CCOc1cccc(CN2CCCn3nc(CNS(C)(=O)=O)cc3C2)c1 — lower, -2.285%
- Cc1nc(CN2CCCC(NCc3ccc4c(c3)CCO4)C2)no1 (configuration not stated) — higher, 109.8%
- Cc1ncnc2c1CCN(Cc1ccccn1)CC2.O=C(O)C(F)(F)F.O=C(O)C(F)(F)F — lower, -3.635%
- Cc1cccc(CN2CCc3ncnc(C4CC4)c3CC2)n1.O=C(O)C(F)(F)F — higher, 113.1%
- Cc1cccc(CN2CCc3ncnc(C)c3CC2)n1.O=C(O)C(F)(F)F — lower, -2.689%
- Cc1cccc(CN2CCc3ncnc(NC4CCC4)c3CC2)n1.O=C(O)C(F)(F)F.O=C(O)C(F)(F)F — higher, 78.48%
- O=C(O)C(F)(F)F.O=C(O)C(F)(F)F.c1ccc(CN2CCc3ncnc(C4CCOC4)c3CC2)nc1 (configuration not stated) — higher, 3.596%
- CN(c1nc(CSc2nnc(Cn3cncn3)o2)cs1)C1CC1 — lower, -4.174%
- O=C(CCc1c[nH]cn1)N1CC[C@@H](c2ccc3ccccc3c2)[C@H](O)C1 — lower, -1.023%
- Cc1n[nH]c(SCC(=O)NC(c2ccccn2)C(C)C)n1 (configuration not stated) — lower, 0.231%
- CC(C)Cn1cc(NC(=O)NC(C)(C)c2nccs2)cn1 — lower, -7.007%
- Cc1noc(C)c1-c1cccc(C2CN(CC(=O)N(C)C)CCO2)n1.O=CO (configuration not stated) — higher, 138.9%
- Cc1noc(C)c1CN(C)C(=O)C1CCN(S(N)(=O)=O)CC1 — lower, -4.387%
- Cc1nc(-c2c(C)noc2C)cc(C2CCN(S(=O)(=O)N(C)C)CC2)n1 — higher, 103.8%
- Cc1noc(C)c1-c1cccc(C2CN(S(=O)(=O)N(C)C)CCO2)n1 (configuration not stated) — higher, 137.9%
- CCC[C@H]1CN(S(=O)(=O)c2ccc(-c3c(C)noc3C)s2)C[C@@H]1N — lower, -6.038%
- CCc1n[nH]c(C2CN(CC(=O)N(C)Cc3ccco3)CCO2)n1 (configuration not stated) — lower, -22.35%
- CC(C)c1n[nH]c(C2CN(CC(=O)N(C)Cc3ccco3)CCO2)n1 (configuration not stated) — lower, -2.203%
- Cc1nc(-c2c(C)noc2C)cc(C2CCN(CC(=O)N(C)C)CC2)n1 — higher, 77.89%
- Cc1cc(C(F)(F)F)c2c(C3CCN(S(=O)(=O)N(C)C)CC3)noc2n1 — lower, -7.595%
- Cc1cc(Cl)cc(C)c1CNC1CCN(CC(=O)N(C)C)CC1 — lower, -21.25%
- CCN(C)C(=O)CN1CCC(c2cc(N3CCOCC3)nc(C)n2)CC1 — higher, 11.68%
- Oc1ccc(-c2c(-c3ccccc3)ncn2C[C@H]2CCCN2)cc1 — lower, -6.352%
- CCc1noc(C(C)N2CCC(NS(=O)(=O)c3ccccc3)CC2)n1 (configuration not stated) — lower, -5.336%
- CN(C(=O)CN1CCC(c2cc3ccccc3[nH]2)CC1)C1CC1 — lower, -16.32%
- Cc1noc(C)c1-c1cccc(C2CCN(CC(=O)N(C)C)CC2)n1 — higher, 159.5%
- CN(C(=O)CN1CCC(c2cc3ccccc3[nH]2)CC1)C(C)(C)C#N — lower, -0.1259%
- Cc1csc(CNc2cccc(OCCN3CCCC3)c2)n1 — lower, -3.385%
- CCOc1cc(C(=O)N2CC=C(c3ccc(O)cc3)CC2)ccn1 — lower, -12.82%
- CCOc1cc(C(=O)N2CCCC(c3noc(C(C)C)n3)C2)ccn1 (configuration not stated) — higher, 127.2%
- CCOc1cc(C(=O)N2CCCC(c3noc(C)n3)C2)ccn1 (configuration not stated) — lower, -8.742%
- CCOc1cc(C(=O)N2CCCC(c3nc(C)c(C)s3)C2)ccn1 (configuration not stated) — higher, 118.9%
- CC(C)c1nc(C2CCCN(C(=O)c3nccn4ccnc34)C2)no1 (configuration not stated) — higher, 101.8%
- CCOc1cc(CNC(=O)NCc2nc(C)c(C)s2)ccn1 — lower, -14.7%
- Cc1ncsc1C(=O)N1CCCC(c2noc(C(C)C)n2)C1 (configuration not stated) — lower, -0.9065%
- CCOc1cc(C(=O)N2CCCC(c3noc(CC)n3)C2)ccn1 (configuration not stated) — higher, 112.4%
